Assay results published in the supplement of paper PMC12340641.
Structures can show the parent of a compound that is named as a salt. ± gives the standard deviation of the averaged measurements.

Key:
[1] = biological target: IKZF1 (dCK*-IKZF1 fusion in HEK293FT) (UniProt Q13422); assay: inhibition of IKZF1 HTRF signal (DMSO = 0%, pomalidomide 10 uM = 100%); higher = lower IKZF1 protein level; conditions: compound concentration: 5 uM, overnight (~20 h)
Outline: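 For percent inhibition of IKZF1 signal, each plate was normalised to vehicle and to a reference degrader. Cells were HEK293FT stably expressing an IKZF1 fusion, plated at 2000/well in 384-well format and treated overnight at 37 °C with 5 μM compound, one well each. Lysates were probed overnight with a commercial HTRF total-IKZF1 antibody kit, with the 665/620 nm ratio background-subtracted and vehicle and degrader fixed at 0% and 100%.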

HEK293FT dCK*-only = assay: relative growth in counter assay (no AraC = 100%, AraC + DMSO = 0%); higher = more growth rescue independent of IKZF1; conditions: compound concentration: 5 uM; AraC concentration: 0.3 uM; overnight pretreatment + 4 days AraC
Outline: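 HEK293FT cells carrying only an engineered kinase construct were plated at 300 per well (384-well) and given 5 μM compound 2 h later. Following overnight at 37 °C, a nucleoside suicide substrate (0.3 μM) plus medium was added for 4 days. Hoechst 33342-stained nuclei were imaged and counted on day 5, with 100% assigned to wells without suicide substrate and 0% to substrate plus vehicle on each plate.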

HEK293FT dCK*-IKZF1 = assay: relative growth recovery (pomalidomide 10 uM = 100%, DMSO = 0%); higher = more growth rescue (IKZF1 fusion degradation); conditions: compound concentration: 5 uM; AraC concentration: 0.3 uM; overnight pretreatment + 4 days AraC
Outline: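 Means of duplicates from different days are given for growth recovery, normalised per plate against a reference degrader and vehicle. The reference degrader set the 100% level and vehicle the 0% level. HEK293FT cells stably expressing a deoxycytidine kinase–IKZF1 fusion (300/well, 384-well) received 5 μM compound 2 h after seeding and, after overnight at 37 °C, 0.3 μM of a nucleoside suicide substrate plus medium for 4 days. Nuclei stained with Hoechst 33342 were then counted by whole-well imaging on day 5.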

IKZF1 (dCK*-IKZF1 fusion in HEK293FT), sequence (Q13422 whole entry, looked up, the tested form may be a part): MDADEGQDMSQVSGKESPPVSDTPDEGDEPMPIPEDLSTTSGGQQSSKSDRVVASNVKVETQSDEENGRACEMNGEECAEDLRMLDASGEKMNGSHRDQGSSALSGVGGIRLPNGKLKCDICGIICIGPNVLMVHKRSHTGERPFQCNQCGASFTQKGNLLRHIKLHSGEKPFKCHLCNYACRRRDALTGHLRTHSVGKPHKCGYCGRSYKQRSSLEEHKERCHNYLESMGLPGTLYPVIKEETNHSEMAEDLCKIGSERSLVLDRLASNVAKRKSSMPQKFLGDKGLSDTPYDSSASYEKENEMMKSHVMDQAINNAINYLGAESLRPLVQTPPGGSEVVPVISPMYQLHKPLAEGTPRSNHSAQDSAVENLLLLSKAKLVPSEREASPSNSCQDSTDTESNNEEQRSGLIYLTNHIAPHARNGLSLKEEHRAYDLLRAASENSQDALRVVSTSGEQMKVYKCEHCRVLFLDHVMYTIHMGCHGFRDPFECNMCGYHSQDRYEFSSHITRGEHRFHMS

Row | SMILES | inhibition of IKZF1 HTRF signal [1] [%] | relative growth in counter assay (HEK293FT dCK*-only) [%] | relative growth recovery (HEK293FT dCK*-IKZF1) [%]
1 | Oc1cc(CNC(=S)/C=C/c2cc(O)c(O)c(Br)c2)cc(O)c1O | -32.2 | -34.9 | -11.9
2 | CN(C)CCC=C1c2ccccc2CCc2ccccc21 [Amitriptyline HCl] | 22.6 | 6.15 | -1.42
3 | Oc1cc(O)c2cc(O)c(-c3cc(O)c(O)c(O)c3)[o+]c2c1 [delphinidin] | 43.4 | -7.27 | -1.78
4 | CNC(=O)c1cccc(-c2ccc3c(N4CCOC[C@@H]4C)nc(N4CCOC[C@@H]4C)nc3n2)c1 [Vistusertib (AZD2014)] | 69.4 | -33 | -12.9
5 | O=C(Nc1ccc(Cl)cc1)Nc1ccc(Cl)c(Cl)c1 [Triclocarban] | 15.1 | 3.72 | -1.68
6 | O=C(O)c1cc(/N=N/c2ccc(O)c(C(=O)O)c2)ccc1O | -32.5 | -4.73 | 3.38
7 | CCCCc1ccc2[nH]c(NC(=O)OC)nc2c1 [parbendazole] | -10.3 | -34.4 | -11.7
8 | Cc1ccc(S(=O)(=O)N/N=C/c2cc(Br)ccc2O)cc1 | 26 ± 7.3 | -14 ± 4.4 | 2.03 ± 2.8
9 | CN1CCCC(CC2c3ccccc3Sc3ccccc32)C1 (centres undefined) [metixene] | -23.4 | 2.04 | 1.64
10 | CC1=C(/C=C/C(C)=C/C=C/C(C)=C/C=C/C=C(C)/C=C/C=C(C)/C=C/C2=C(C)CCCC2(C)C)C(C)(C)CCC1 | -23.6 | -13.6 | -1.69
11 | NC(=O)N/N=C/c1ccc([N+](=O)[O-])o1 | -34.9 | -3.72 | -4.82
12 | Cc1cc(C(C)(C)CC(C)(C)C)ccc1OCCOCC[N+](C)(C)Cc1ccccc1 | -17.4 | -4.05 | 5.47
13 | COc1cccc2c(O)c3c(O)c4c(c(O)c3c(O)c12)=C(O[C@H]1C[C@H](N)[C@@H](O)[C@H](C)O1)C[C@](O)(C(=O)CO)C=4 [Epirubicin HCl] | 24 | -34.6 | -13.6
14 | Cc1ccc(S(=O)(=O)NC(=O)NN2CCCCCC2)cc1 | -31.1 | 0.45 | -2.75
15 | O=C1c2c(O)ccc(O)c2C(=O)c2c(NCCNCCO)ccc(NCCNCCO)c21 | 5.77 | -35.5 | -13.7
16 | Cc1c(S(=O)(=O)O)oc2c1C(=O)C(=O)c1c-2ccc2c1CCCC2(C)C [sodium-tanshinone-ii-a-sulfonate] | 20.9 | 4.38 | -1.25
17 | Clc1ccccc1C(c1ccccc1)(c1ccccc1)n1ccnc1 | -36.9 | 5.96 | 2.19
18 | Oc1c(Cl)cc(Cl)c(Cl)c1Cc1c(O)c(Cl)cc(Cl)c1Cl | -36 | -1.16 | 0.025
19 | O=C1CC[C@H](N2Cc3cc(N4CCN(CC5CCN(c6ccc([C@@H]7c8ccc(O)cc8CC[C@@H]7c7ccccc7)cc6)CC5)CC4)ccc3C2=O)C(=O)N1 | -15.2 | 2.17 | 9.37
20 | CCCCC(CC)C/N=C(\N)N/C(N)=N/CCCCCC/N=C(\N)N/C(N)=N/CC(CC)CCCC (centres undefined) [Alexidine dihydrochloride] | 63.4 | -34.4 | -13.3
21 | COc1ccc(Cl)cc1C(=O)NCCc1ccc(S(=O)(=O)NC(=O)NC2CCCCC2)cc1 | -51.9 | -0.06 | 3.14

Row | SMILES | inhibition of IKZF1 HTRF signal [1] [%] | relative growth in counter assay (HEK293FT dCK*-only) [%] | relative growth recovery (HEK293FT dCK*-IKZF1) [%]
22 | Nc1nc(N)c2nc(-c3ccccc3)c(N)nc2n1 | 3.18 | -11 | -5.46
23 | C=C1C(=O)O[C@@H]2C=C(C)CCC=C(C)CC[C@@H]12 [costunolide] | -26.8 | -18.2 | -0.955
24 | CC1(C)CCC2=C(O1)c1ccccc1C(=O)C2=O | -30 | -24.5 | -10.9
25 | COc1ccc(-c2ccc3c(N4CCOCC4)nc(N4C[C@@H](C)O[C@@H](C)C4)nc3n2)cc1CO | 14.5 | -14 | -6.47
26 | O=C(O)c1ccc(S(=O)(=O)N(Cc2ccc(OC(F)(F)F)cc2)c2ncc(C(F)(F)F)cc2Cl)cc1 | -23.7 | 5.77 | 2.16
27 | O=C1CCC(N2C(=O)c3ccccc3C2=O)C(=O)N1 (centres undefined) [thalidomide] | -17.1 | 0.97 | 1.01
28 | O=C1Nc2ccc(Cl)cc2[C@@](C#CC2CC2)(C(F)(F)F)O1 [Efavirenz] | 0.88 | -1.3 | 0.45
29 | O=C(Nc1cc(C(F)(F)F)cc(C(F)(F)F)c1)Nc1c(Br)cc(Br)cc1-c1nnn[nH]1 | -17 | -2.42 | -4.01
30 | C=C1C(=O)O[C@@H]2C[C@@]3(C)CCC[C@H](C)C3=C[C@H]12 [alantolactone] | -31.2 | -28 | -7.37
31 | CN1CCN(CCCN2c3ccccc3Sc3ccc(C(F)(F)F)cc32)CC1 [Trifluoperazine  HCl] | -1.13 | 28.7 | 3.73
32 | CNCC(O)c1ccc(O)c(O)c1 (racemic) [DL-Adrenaline] | 10.3 | -3.86 | -4.26
33 | CC[C@H](C)[C@H]1O[C@]2(CC[C@@H]1C)C[C@@H]1C[C@@H](C/C=C(\C)[C@@H](O[C@H]3C[C@H](OC)[C@@H](O[C@H]4C[C@H](OC)[C@@H](O)[C@H](C)O4)[C@H](C)O3)[C@@H](C)/C=C/C=C3\CO[C@@H]4[C@H](O)C(C)=CC(C(=O)O1)[C@]34O)O2 (some centres undefined) [Ivermectin] | -28.1 | -2.12 | 0.635
34 | CN(C)CC/C=C1\c2ccccc2CSc2ccccc21 [dosulepin] | -26.3 | -9.29 | -1.36
35 | O=C(/C=C/c1ccc(O)cc1)c1ccc(O)cc1O [Isoliquiritigenin] | -0.21 | -7.18 | -1.02
36 | COC(=O)Nc1nc2ccc(C(=O)c3ccccc3)cc2[nH]1 | -12.9 | -32.6 | -10.6
37 | CC(C)[C@H]1c2ccc(F)cc2CC[C@@]1(CCN(C)CCCc1nc2ccccc2[nH]1)OC(=O)C1CC1 | -25.9 | -31.9 | -9.29
38 | CCC(=O)N1CCN(c2ccc(-n3c(=O)ccc4cnc5ccc(-c6cnc7ccccc7c6)cc5c43)cc2C(F)(F)F)CC1 [Torin 1] | 35.7 | -27.5 | -10.5
39 | O=C(OC)C1=C(C)NC(C)=C(C(OCCCN3CCC(C4=CC=CC=C4)(C5=CC=CC=C5)CC3)=O)[C@@H]1[C@]2=CC=CC([N+]([O-])=O)=C2 [dexniguldipine] | -24.7 | -15.1 | -5.83
40 | OCCN1CCN(CCCN2c3ccccc3Sc3ccc(Cl)cc32)CC1 | -36.5 | 3.78 | 4.08
41 | CCCCCCC[N+](CC)(CC)CCCCc1ccc(Cl)cc1 [clofilium] | -21.8 | -3.59 | -1.53
42 | NS(=O)(=O)c1cc2c(cc1Cl)NC(C(Cl)Cl)NS2(=O)=O (centres undefined) | 19.3 | -3.14 | -3.58

Row | SMILES | inhibition of IKZF1 HTRF signal [1] [%] | relative growth in counter assay (HEK293FT dCK*-only) [%] | relative growth recovery (HEK293FT dCK*-IKZF1) [%]
43 | COC(=O)Nc1nc2ccc(S(=O)c3ccccc3)cc2[nH]1 (centres undefined) | 5.34 | -12.6 | -3.6
44 | C=C1/C(=C\C=C2/CCC[C@]3(C)[C@@H]([C@H](C)/C=C/[C@H](C)C(C)(C)O)CC[C@@H]23)C[C@@H](O)C[C@@H]1O [Ercalcitriol] | -35 | 19.8 | 6.62
45 | CO[C@H]1/C=C/O[C@@]2(C)Oc3c(C)c(O)c4c(O)c(c(/C=N/N5CCN(C)CC5)c(O)c4c3C2=O)NC(=O)/C(C)=C\C=C\[C@H](C)[C@H](O)[C@@H](C)[C@@H](O)[C@@H](C)[C@H](OC(C)=O)[C@@H]1C | 33.6 | 12.9 | -2.5
46 | O=C1CN(/N=C/c2ccc(-c3ccc([N+](=O)[O-])cc3)o2)C(=O)N1 [dantrolene] | 27.9 | -3.99 | 4.57
47 | O=C(CCCCCCC(O)=NO)Nc1ccccc1 [Vorinostat] | -44.5 | -31.4 | -10.3
48 | CNC(=O)Nc1ccc(-c2nc(N3CC4CCC(C3)O4)c3cnn(C4CCC5(CC4)OCCO5)c3n2)cc1 | 70.5 | -32.9 | -13.5
49 | Cc1cc([C@H](C(=O)N2C[C@H](O)C[C@H]2C(=O)N[C@@H](CC(=O)N2CCC(C#Cc3ccc(C(=O)N[C@H]4C(C)(C)[C@H](Oc5ccc(C#N)c(Cl)c5)C4(C)C)cc3)CC2)c2ccccc2)C(C)C)on1 | 9.95 | 5.85 | -0.74
50 | CN(CC3)C[C@@H](O)[C@H]3[C@]1=C(OC(C4=CC=CC=C4Cl)=CC2=O)C2=C(O)C=C1O [alvocidib] | -30.5 | -35.2 | -12.5
51 | CC(C)(C)CC(C)(C)c1ccc(O)c(Cc2ccc(Cl)cc2Cl)c1 | 115 | -6.45 | -7.76
52 | NC1CC(O[C@H]2C[C@@]([C@@](C)=O)(O)CC3=C2C(O)=C5C(C(C4=CC=CC(OC)=C4C5=O)=O)=C3O)OC(C)C1O (some centres undefined) [daunorubicin] | 22 | -35.4 | -14.9
53 | CC(C)(C)c1ccc(/C=C/C(=O)Nc2ccc3c(c2)OCCO3)cc1 | -32 | -1.73 | 0.45
54 | CSCC1CN(/N=C/c2ccc([N+](=O)[O-])o2)C(=O)O1 (centres undefined) [Nifuratel] | -39.4 | -3.74 | -1.79
55 | COc1cc2c(cc1OC)[C@@H]1Cc3ccc(OC)c(OC)c3CN1CC2 [Rotundine] | 14.2 | -31.5 | -10.7
56 | CC[C@@]1(O)C(=O)OCc2c1cc1n(c2=O)Cc2cc3c(N)cccc3nc2-1 [9-aminocamptothecin] | 31.3 | -33.7 | -12.4
57 | O=C(OOC(=O)c1ccccc1)c1ccccc1 | -35.6 | -0.7 | 1.32
58 | COc1cc(/C=C/C(=O)CC(=O)/C=C/c2ccc(O)c(OC)c2)ccc1O [Curcumin] | -0.83 | -25.9 | -6.48
59 | O=C1[C@H]2CCCC[C@H]2C(=O)N1CCCCN1CCN(c2nsc3ccccc23)CC1 [Perospirone] | 16.4 | 19.5 | 13.7
60 | CC(NCCC(c1ccccc1)c1ccccc1)c1ccccc1 (centres undefined) [fendiline] | -38 | -1.99 | 2.01
61 | Cc1cccc(C)c1NC(=O)C(C)N (centres undefined) [Tocainide] | 20.5 | -12.9 | -3.04
62 | CC1(C)Oc2ccc(C#N)cc2[C@H](N(Cc2ncc[nH]2)c2ccc(Cl)cc2)[C@H]1O | -30.7 | -4.85 | 1.01
63 | O=C(NCc1ccc(OC(F)(F)F)cc1)C1c2ccccc2C(=O)N1C1CCOCC1 (centres undefined) | -25.8 | -2.6 | -1.02
